Compounds with a hit are over-represented: about 6.6% of the library has one in this group of screens.
KB-3-1 tox: kills parental KB-3-1 adenocarcinoma cells. 400,000 compounds, 1.4% hits. Potency, µM (highest dose often 46.1 µM), usual class: cytotoxic. KB-3-1 viability, CellTiter-Glo ATP luminescence, 72 h; further: on the % scale 0 is the no-effect control and ±100 the full control effect; nearly all actives have a fitted effect of over 60% in size
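Using CellTiter-Glo luminescence, growth of non-resistant KB-3-1 adenocarcinoma cells is assessed 72 h after pin-tool compound addition at 37 °C. Normalized responses across the concentration series yield fitted curves.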
MCF10A rerep: induces DNA re-replication in MCF 10a normal breast cells; 350,000 compounds, 2.9% hits; AID 624296; Potency, µM (titrated, usually from 46.1 µM), for the others: at the top dose activity, positive = re-replication, hits mostly activators; MCF 10A DNA re-replication, Hoechst nuclear intensity, 48 h; further: % of control where 0% means no effect; nearly all actives have a fitted effect of over 50% in size
RGS4 inhibitor: inhibitors of human regulator of G protein signaling 4. P49798. Transcreener GDP fluorescence polarization, RGS4-accelerated GTP hydrolysis. Potency, µM (top dose mostly 114 µM), without a hit: at the top dose activity change, negative = inhibition, hits mostly inhibitors. 390,000 compounds, 0.039% hits; further: on the % scale 0 is the no-effect control and ±100 the full control effect; nearly all actives have a fitted effect of over 75% in size
Target sequence (P49798 whole entry, looked up): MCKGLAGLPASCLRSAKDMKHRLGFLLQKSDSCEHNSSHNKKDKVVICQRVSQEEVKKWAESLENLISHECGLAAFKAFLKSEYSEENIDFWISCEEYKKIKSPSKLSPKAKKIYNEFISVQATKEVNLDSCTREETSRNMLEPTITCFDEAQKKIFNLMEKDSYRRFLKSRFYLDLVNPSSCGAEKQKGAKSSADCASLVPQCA
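MLSMR compounds (23 nl, pin-transferred) preincubated 10 min at room temperature with a 500nM (2x) first reagent, then RGS4 at 900nM (2x) plus Transcreener GDP mix added; fluorescence polarization (620/688 nm) read before and after 90 min at 30 °C.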
KB-V1 cytotox: kills drug-selected multidrug resistant KB-V1 cells. Potency, µM (doses to about 46.1 µM), hits mostly cytotoxic. KB-V1 MDR cells viability, CellTiter-Glo, 72 h. AID 1347076. 400,000 compounds, 3.4% hits; further: on the % scale 0 is the no-effect control and ±100 the full control effect; nearly all actives have a fitted effect of over 60% in size
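Cytotoxicity via CellTiter-Glo luminescence after 72 h compound exposure at 37 degrees C. Cells: drug-selected KB-V1 line, DMEM phenol-red free plus 10% FBS. Compounds tested at multiple concentrations; normalized data fitted to concentration-effect curves.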
TSG101-PTAP inh: blocks PTAP/TSG101 interaction to inhibit HIV-1 budding. Q99816. Fluorescence polarization, FITC-PTAP peptide / Tsg101 binding. Potency, µM (doses to about 115 µM), for the others: top-dose activity change, negative = inhibition, usual class: inhibitors. 340,000 tested, under 10 active. AID 493005; active means well fitted inhibition curve with a large enough effect in the main read-out, with a control signal flat, not every such curve was filed as active; inconclusive means small, poorly fitted or top-dose-only effect, or effect the other way, or a change in a side signal; inactive means no such curve, though single readings can be large or run the other way; further: % of control where 0% means no effect
Target sequence (Q99816 whole entry, looked up): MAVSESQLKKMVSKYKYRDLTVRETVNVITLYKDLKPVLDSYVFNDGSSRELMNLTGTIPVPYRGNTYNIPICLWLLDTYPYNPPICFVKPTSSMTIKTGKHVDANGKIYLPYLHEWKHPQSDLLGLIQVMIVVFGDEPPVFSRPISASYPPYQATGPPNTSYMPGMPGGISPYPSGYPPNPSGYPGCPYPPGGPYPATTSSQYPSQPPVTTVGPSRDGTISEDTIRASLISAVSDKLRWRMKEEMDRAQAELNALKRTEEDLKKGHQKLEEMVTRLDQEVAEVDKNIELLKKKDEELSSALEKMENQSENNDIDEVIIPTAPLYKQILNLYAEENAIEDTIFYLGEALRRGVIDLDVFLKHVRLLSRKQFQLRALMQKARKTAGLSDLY
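Steps: Tsg101 binding domain dispensed (10 uM final), compounds pinned in DMSO, FITC-labeled PTAP-motif peptide added (50 nM final); after 20 min binding at room temperature, polarization measured.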
SW480 rerep: inducers of DNA re-replication in SW480 colon cancer cells; SW480 DNA re-replication, Hoechst DNA content imaging, 48 h; Potency, µM (titrated, usually from 46.1 µM), inactives show top-dose re-replication activation, hits mostly activators; 340,000 compounds, 1.8% hits; further: % of control where 0% means no effect; nearly all actives have a fitted effect of over 55% in size
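Quantitative HTS format with DMSO vehicle controls; 48 hr drug incubation at 37 C, then 40 min Hoechst staining and scanning imager measurement at 405 nm excitation.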
The depositor's hits bear a star; i = inactive; ? = inconclusive; nt = no result shown; ! = a repeat was not active; [ ] = remark or other dose. Unless noted, the call rests on the fitted dose curve; in most records, active means well fitted curve in the direction sought with a large enough effect; inconclusive means small, poorly fitted or top-dose-only effect, or another doubt; inactive means no such curve, though single readings can be large; an effect the other way counts as inactive or inconclusive. Potency means the concentration at half of the fitted maximal effect.

SMILES	KB-3-1 tox	MCF10A rerep	RGS4 inhibitor	KB-V1 cytotox	TSG101-PTAP inh	SW480 rerep
O=C(O)c1cc2c([nH]c1=O)CCCC2	i	1.4%	-4.3%	i	-6.8%	-8.7%
CCOc1ccccc1CNC(=O)c1cc2occc2n1C	i	-0.7%	-25.0%	i	0.9%	-0.4%
Cc1ccc2[nH]c3c(N4CCN(Cc5ccccc5)CC4)ncnc3c2c1	?	?	0.4%	11.6µM*	1.8%	?
Cc1cc2c(N=O)c(NO)ccc2[nH]1	?	?	22.9%	4.11µM*	0.3%	4.11µM*
c1cc2c(cc1C1CCCCC1)c1c3n2CCCNC3CCC1 (stereo not given)	18.4µM*	?	-21.3%	?	-3.6%	17.6%[9.22 µM]
Cn1c(=O)oc2cc(S(=O)(=O)NCCC(=O)Nc3ccc(F)cc3F)ccc21	i	nt	26.6%	i	nt	nt
CCOC(=O)c1ccc(NC(=O)c2c(NCc3sccc3C)sc3c2CCCCC3)cc1	i	nt	?	i	nt	nt
Cc1cccc(N2CCN(C(=O)C3CCN(c4ncnc5c4nc4n5CCCCC4)CC3)CC2)c1C	?	?	-2.7%	i	-7.5%	-2.2%
COc1cccc(/C=N/Nc2cc(-n3nc(C)cc3-c3ccccc3)ncn2)c1O	?	3.66µM*	-34.4%	?	-0.5%	?
O=C(Cn1ncc2c([nH]c3ccccc32)c1=O)NCc1cccc(Cl)c1	i	nt	-22.6%	i	nt	nt
Cn1ncc2c(Nc3cccc(Cl)c3)nc(Nc3cccc(Cl)c3)nc21	?	18.4µM*	5.4%	?	-5.1%	?
Cc1sc(C(C2C(=O)CC(C)(C)CC2=O)C2C(=O)CC(C)(C)CC2=O)cc1[N+](=O)[O-]	i	?	-90.1%	i	-7.7%	12.8%
CCN(CC)S(=O)(=O)c1ccc2c(c1)N(CC(=O)Nc1cccc(C#N)c1)C(=O)CO2	nt	nt	-11.4%	nt	nt	nt
CN(C)C(CNC(=O)c1cc(S(=O)(=O)N(C)c2ccc(F)cc2)ccc1Cl)c1cccs1 (stereo not given)	?	23.6%	29.1%	4.11µM*	-3.6%	2.2%
Cc1nnc(NC(=O)CSc2nnc3scc(-c4ccc(C)c(C)c4)n23)s1	i	2.6%	7.5%	20.6µM*	-6.0%	1.1%
COc1ccccc1OCC(=O)NCC1CCCCC1	i	3.9%	-8.4%	20.6µM*	1.1%	-2.1%
COc1cccc(/C=N/Nc2nc(Nc3ccccc3)nc(-n3nc(C)cc3C)n2)c1O	5.17µM*	14.6µM*	-19.1%	?	-0.1%	5.8µM*
CCc1ccc(N(C(=O)c2snc(C(N)=O)c2N)C(C(=O)NC2CCCC2)c2ccco2)cc1 (stereo not given)	?	6.51µM*	13.4%	23.1µM*	-4.1%	?
O=C(Cn1ncc2c(Cl)cccc21)NCc1cccc(Br)c1	i	nt	-2.7%	i	nt	nt
COc1cccc(C(=O)Oc2c(CN3CCOCC3)cc(Cl)c3cccnc23)c1	?	13.5%	-25.1%	7.31µM*	-12.9%	25.6%
CCN(CC(=O)Nc1c(F)cccc1F)C(=O)CN(C)S(=O)(=O)c1ccc(F)cc1	i	2.8%	5.5%	20.6µM*	-0.9%	2.0%
Cc1ccccc1CSc1nc2n(n1)C(c1cccs1)C1=C(CCCC1=O)N2 (stereo not given)	i	25.9µM*	5.5%[11.4 µM]	?	-6.3%	?
N=C1/C(=C/c2ccc(-c3cccc(C(=O)O)c3)o2)C(=O)N=C2SC(CC(=O)N3CCOCC3)=NN12	i	-9.4%	0.3%	?	-1.1%	?
COCCCNC(=S)N(Cc1ccccc1)Cc1ccccc1	i	16.8%	5.5%	18.4µM*	-0.8%	-4.8%
Cc1cccc(Sc2ccc([N+](=O)[O-])cc2[N+](=O)[O-])n1	i	?	-14.6%	i	0.3%	4.6%
SMILES	KB-3-1 tox	MCF10A rerep	RGS4 inhibitor	KB-V1 cytotox	TSG101-PTAP inh	SW480 rerep
C(=C\c1ccco1)/c1nc2ccccc2[nH]1	?	9.5%	-39.9%	?	-4.3%	?
Cc1cc([N+](C)(C)C)cc(C)c1/C=C/c1ccnc2ccccc12	i	nt	nt	i	nt	nt
COc1ccc(NC(=O)c2ccc(Cl)c(S(=O)(=O)N3CCc4ccccc4C3)c2)cn1	i	?	-9.1%	4.61µM*	-8.6%	-2.5%
O=c1cc(C(Cl)(Cl)Cl)oc2c1ccc1ccccc12	?	8.2µM*	10.2%	i	-4.3%	13µM*
CCCCNc1c(-c2ccc(SC(C)CC)cc2)nc2ccccn12 (stereo not given)	18.4µM*!	?	14.0%	13µM*!	?	?
Cn1c(=O)c(=O)n(C)c2cc(NS(=O)(=O)c3ccc(Br)cc3)c(Cl)cc21	i	nt	2.6%	i	nt	nt
CCc1ccc(NC(=O)CC2C(=O)N(c3cccc(C)c3)C(=O)N2Cc2cccc(OC)c2)cc1 (stereo not given)	nt	nt	21.6%	nt	nt	nt
CCOC(=O)c1ccc(NC(=O)CC2Nc3ccccc3NC2=O)cc1 (stereo not given)	i	nt	-10.0%	i	nt	nt
COc1ccc(OC)c(NC(=O)CSc2cn(CC(=O)N3CCOCC3)c3ccccc23)c1	nt	nt	-1.8%	nt	nt	nt
Cn1c(NCCCN2CCOCC2)nc2c1c(=O)n(Cc1ccc(Cl)cc1)c(=O)n2C	i	18.8%	8.4%	18.4µM*	-6.3%	-0.9%
COc1cc(CNn2nnnc2N)cc(Br)c1OCc1c(Cl)cccc1Cl	?	4.7%	-25.9%	20.6µM*	-0.8%	1.6%
Cc1ccc(S(=O)(=O)Nc2ccc3nc(C)sc3c2)cc1	i	-3.3%	19.2%	?	-0.4%	-1.7%
CCOc1ccccc1NC(=O)C(OC(=O)c1ccccc1)c1ccccc1 (stereo not given)	i	-5.6%	19.5%	?	0.0%	-6.0%
O=C(N/N=C/c1c(-c2ccccc2)[nH]c2ccccc12)c1cccnc1	?	?	15.1%	i	-3.6%	23.1µM*
CCOC(=O)c1ccc(NC(=O)CN2C(=O)CC(c3ccc(C)c(C)c3)=Nc3ccccc32)cc1	i	nt	5.7%	i	nt	nt

Source: PubChem BioAssay
